Shown are actives, neighbours in structure and some others; about 5.5% of the full set was active somewhere.
Mito fusion act: qHTS Assay for Small Molecule Inhibitors of Mitochondrial Division or Activators of Mitochondrial Fusion; S. cerevisiae fusion-defective mutant growth rescue, CellTiterGlo 48 h; Potency, µM (doses to about 46.1 µM), usual class: activators; 0.23% of 320,000 active; note: nearly all actives have a fitted effect of over 45% in size
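Yeast fusion mutant, YPEG (non-fermentable carbon), compound, 48 h at 37C non-permissive; CellTiterGlo added, 10 min RT, luminescence read. Rescued growth = division inhibition.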
uPA generation: qHTS for Inhibitors of Cell Surface uPA Generation | Potency, µM (series often up to 38.3 µM), actives largely listed as inhibitors | AID 540303, 2011 | cell surface uPA generation assay, qHTS | 0.31% of 330,000 active; active = well fitted inhibition curve with a large enough effect; inconclusive = small, poorly fitted or top-dose-only effect; inactive = no such curve, though single readings can be large or run the other way; tested in mouse RAW 264.7 cells; note: nearly all actives have a fitted effect of over 55% in size
Integrin act MD: qHTS for Activators of Integrin-Mediated Alleviation for Muscular Dystrophy | alpha7betagal myoblasts, beta-gal FDG fluorescence, 48 h | Potency, µM (highest dose often 38.3 µM), actives largely listed as activators | 0.064% of 350,000 active | AID 624291, 2012; note: nearly all actives have a fitted effect of over 60% in size
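alpha7betagal+/- myoblasts (passage 13, 250/well) treated 48 h at 37C with compounds at 1:260 dilution of DMSO stock. Lysed, then beta-galactosidase activity read as FDG fluorescence (ex 480/em 540) after 30 min, with pre-read for autofluorescence.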
VP16 counter: VP16 counterscreen qHTS for inhibitors of ROR gamma transcriptional activity; Drosophila S2 Gal4-VP16 UAS-luciferase, luminescence, 20 h; Potency, µM (series often up to 53.6 µM), actives largely listed as inhibitors; 3.5% of 310,000 active;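 note: Gal4-VP16 expression switched on by copper sulfate through the metallothionein promoter; nearly all actives have a fitted effect of over 50% in size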
RORgamma inh: qHTS for inhibitors of ROR gamma transcriptional activity. Drosophila S2 Gal4-RORgamma UAS-luciferase reporter, 20 h. 5.4% of 310,000 active. Potency, µM (top dose mostly 53.6 µM), usual class: inhibitors. AID 2551, 2010; note: nearly all actives have a fitted effect of over 60% in size
Target sequence (P51450 whole entry, looked up, the tested form may be a part): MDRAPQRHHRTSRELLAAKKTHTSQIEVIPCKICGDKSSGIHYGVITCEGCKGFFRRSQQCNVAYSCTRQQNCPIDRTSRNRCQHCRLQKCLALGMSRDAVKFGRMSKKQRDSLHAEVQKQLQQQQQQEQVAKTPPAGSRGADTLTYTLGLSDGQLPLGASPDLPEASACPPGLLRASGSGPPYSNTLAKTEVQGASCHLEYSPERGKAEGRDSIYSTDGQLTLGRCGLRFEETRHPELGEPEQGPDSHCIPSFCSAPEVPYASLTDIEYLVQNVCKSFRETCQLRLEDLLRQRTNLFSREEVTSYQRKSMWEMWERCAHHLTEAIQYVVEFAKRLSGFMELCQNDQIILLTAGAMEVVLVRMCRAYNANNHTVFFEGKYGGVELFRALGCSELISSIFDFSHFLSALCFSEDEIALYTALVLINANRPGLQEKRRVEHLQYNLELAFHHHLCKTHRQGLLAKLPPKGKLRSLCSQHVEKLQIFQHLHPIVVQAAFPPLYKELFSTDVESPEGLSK
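Stable Schneider cell line, Gal4 DNA-binding domain fused to ROR gamma, UAS-luciferase. Cmpd 1 hr RT → CuSO4 700 uM final → 20 hr RT → luciferase reagent 10 min → luminescence.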
BCR signal inh: qHTS Assay to Find Inhibitors of Chronic Active B-Cell Receptor Signaling; Potency, µM (doses to about 46.1 µM), most hits filed as inhibitors; ABC-DLBCL IkBa-CBG/CBR reporter, luminescence ratio, 4 h; 0.05% of 340,000 active; active = well fitted inhibition curve with a large enough effect in the signal ratio, with a control signal flat, not every such curve was filed as active; inconclusive = small, poorly fitted or top-dose-only effect, or effect the other way, or a change in a side signal; the % refers to the signal ratio
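Doxycycline induced both beetle luciferases in TMD8 lymphoma cells; IKK-driven degradation limits the IkappaBalpha-fused green signal, while red luminescence normalises for cell number and nonspecific effects. Compounds tested up to 46 uM, 4 hrs.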
Hits are given with their value; [ ] = dose if it differs, or a comment. Unless noted, calls come from the whole dose curve; as a rule, active = well fitted curve in the direction sought with a large enough effect; inconclusive = small, poorly fitted or top-dose-only effect, or another doubt; inactive = no such curve, though single readings can be large; an effect the other way counts as inactive or inconclusive.

Screening Cc1nc(C(=O)NNC(=O)c2ccc(Cl)cc2)cs1 returned Mito fusion act inactive, uPA generation inactive, Integrin act MD inactive, VP16 counter inconclusive, RORgamma inh 4µM and BCR signal inh inconclusive.
`COc1ccccc1N1CCN(Cc2ccc(Br)o2)CC1` gave Mito fusion act inactive, uPA generation inactive, Integrin act MD inactive, VP16 counter 20µM, RORgamma inh inactive and BCR signal inh inconclusive.
Cc1ccc(NC2Nc3cc(C)nn3S2)c(C)c1 (stereo not given) was read as Mito fusion act inactive, uPA generation inactive, Integrin act MD inactive, VP16 counter inconclusive, RORgamma inh 3.5µM and BCR signal inh inconclusive.
O=C(N/N=C/c1cc2c3c(c1O)CCCN3CCC2)c1ccccc1O was read as Mito fusion act inconclusive, uPA generation inactive, Integrin act MD inactive, VP16 counter 20µM, RORgamma inh inconclusive and BCR signal inh inconclusive.
For O=C(/C=C/NNC(=O)c1ccccc1O)c1ccccc1 the results were Mito fusion act inactive, uPA generation inactive, Integrin act MD inactive, VP16 counter inconclusive, RORgamma inh inconclusive and BCR signal inh inconclusive.
Screening Cc1cccc(-n2c(C)cc(/C=N/NC(=O)c3cccc([N+](=O)[O-])c3C)c2C)c1 returned Mito fusion act inactive, uPA generation inactive, Integrin act MD inactive, VP16 counter inconclusive, RORgamma inh 7.9µM and BCR signal inh inactive.
`O=C(CC(=O)c1ccccc1O)c1cccc(F)c1` gave Mito fusion act inactive, uPA generation inactive, Integrin act MD inactive, VP16 counter inconclusive, RORgamma inh 7.1µM and BCR signal inh inactive.
CC(=O)COc1cccc2ccc(/C=C/c3ccc(Br)s3)nc12 was read as Mito fusion act inactive, uPA generation inactive, Integrin act MD inactive, VP16 counter inactive, RORgamma inh inconclusive and BCR signal inh inconclusive.
For COc1ccc(S(=O)(=O)N(C)c2ccc(C(=O)Nc3ccccc3C(=O)N3CCOCC3)cc2)cc1OC the results were Mito fusion act inactive, uPA generation inactive, Integrin act MD inactive, VP16 counter inactive, RORgamma inh inactive and BCR signal inh inactive.
O=C(/C=C/c1ccco1)Nc1ccc2nc3n(c(=O)c2c1)CCCC3 was read as Mito fusion act inactive, uPA generation 2µM, Integrin act MD inactive, VP16 counter inactive, RORgamma inh inactive and BCR signal inh inactive.
COc1ccc(-c2ccc(=O)n(CC(=O)Nc3ccc4c(c3)OCCO4)n2)cc1 was read as Mito fusion act inactive, uPA generation inactive, Integrin act MD inactive, VP16 counter inconclusive, RORgamma inh 11.2µM and BCR signal inh inconclusive.
Cc1cc(O)c(C)c(O)c1/C=N/NC(=O)c1cccnc1 was read as Mito fusion act inactive, uPA generation inactive, Integrin act MD inactive, VP16 counter 7.9µM, RORgamma inh 7.9µM and BCR signal inh inactive.
Screening O=C1CC(N2CCN(c3ccc(Cl)cc3)CC2)C(=O)N1c1ccc(F)cc1 (stereo not given) returned Mito fusion act inactive, uPA generation inactive, Integrin act MD inactive and BCR signal inh inactive.
`CCCc1c(C(=O)N/N=C/c2ccc(C)o2)nnn1-c1nonc1N` gave Integrin act MD inactive.
CC(Cl)C(=O)Nc1c2c(nn1-c1ccccc1)CSC2 (stereo not given) was read as Mito fusion act inactive, uPA generation inactive, Integrin act MD inactive, VP16 counter inactive, RORgamma inh inactive and BCR signal inh inactive.
`C/C(N)=C(/C#N)C(=O)COC(=O)CCSc1ccccc1Cl` gave Mito fusion act inactive, uPA generation inactive, Integrin act MD inactive, VP16 counter inconclusive, RORgamma inh 11.2µM and BCR signal inh inconclusive.
Screening COc1ccc(OC)c(NC(=O)c2c(NCc3cccs3)sc3c2CCCCC3)c1 returned BCR signal inh inactive.
For CC1(C)Cc2ccccc2-c2nnc(-c3ccc4ccccc4n3)n21 the results were Mito fusion act inactive, uPA generation inactive, Integrin act MD inactive, VP16 counter inactive, RORgamma inh inactive and BCR signal inh inactive.
`CC1CCc2sc(NC(=S)NC(=O)c3ccccc3)c(C#N)c2C1` (stereo not given) gave Mito fusion act inactive, uPA generation inactive, Integrin act MD inactive, VP16 counter inconclusive, RORgamma inh 14µM and BCR signal inh inactive.
O=C(Nc1ccccn1)c1ccc2c(c1)OCCO2 was read as Mito fusion act inactive, uPA generation inactive, Integrin act MD inactive, VP16 counter inactive, RORgamma inh 10µM and BCR signal inh inconclusive.
Cc1ccc(NC(=S)N(Cc2ccco2)C(C)c2cccs2)c(Cl)c1 (stereo not given) was read as Mito fusion act inactive, uPA generation inactive, Integrin act MD inactive, VP16 counter inactive[10 µM], RORgamma inh inactive and BCR signal inh inconclusive.
Cc1ccc(C(=O)N2CC(C)OC(C)C2)cc1S(=O)(=O)N1CCCCC1 (stereo not given) was read as Mito fusion act inactive, uPA generation inactive, Integrin act MD inconclusive and BCR signal inh inactive.
Screening COC(=O)c1c(NC(=O)c2cc3nc(-c4ccc(Br)cc4)cc(C(F)(F)F)n3n2)sc2c1CCCC2 returned BCR signal inh inactive.
`COc1ccc(-c2c(-c3ccc(OC)c(C)c3O)n[nH]c2C)cc1` gave Mito fusion act inactive, uPA generation inactive, Integrin act MD inactive, VP16 counter 11µM, RORgamma inh 11µM and BCR signal inh inconclusive.
COC(=O)c1ccc2c(=O)n(CCCCCC(=O)N3CCN(c4cc(Cl)ccc4C)CC3)c(=O)[nH]c2c1 was read as BCR signal inh inactive.
COc1ccc(/C=N/NC(=S)Nc2ccccc2)cc1COc1ccccc1F was read as Mito fusion act inactive, VP16 counter 3.16µM, RORgamma inh 2.24µM and BCR signal inh inconclusive.
`COc1ccccc1Oc1ccc2c(c1)C(=O)N(c1cccc(O)c1)C2=O` gave Mito fusion act inactive, uPA generation inactive, Integrin act MD inactive, VP16 counter inconclusive, RORgamma inh inactive and BCR signal inh inconclusive.
Screening CC(C)CCNC(=O)C(=O)Nc1c2c(nn1-c1ccc(Cl)cc1)CSC2 returned BCR signal inh inactive.
COc1ccc(NC(=O)CN(C)C(=O)c2ccc3ccccc3n2)cc1 was read as uPA generation inactive, Integrin act MD inactive and BCR signal inh inactive.
`CCn1c2ccc(C)cc2c2n[nH]c(=S)nc21` gave Mito fusion act inactive, uPA generation inactive, Integrin act MD inactive, VP16 counter 3.2µM, RORgamma inh inactive[1.91 µM] and BCR signal inh inactive.
S=C1NCCc2ccc(Cl)cc2C1c1ccccc1Cl (stereo not given) was read as Mito fusion act inactive, uPA generation inactive, Integrin act MD inactive, VP16 counter 3.5µM, RORgamma inh 5µM and BCR signal inh inactive.
